# Bioassay records from PubChem.
# Sampled rows, rich in hits. Any-hit rate of the full collection: about 31%.
# CYP2C19 act = human CYP2C19 activators, primary screen, biochemical, luminescence; recombinant CYP2C19, luciferin-H EGE luminescence; hits give high values; 0 = fully inhibited enzyme, 1 = untreated enzyme; AID 1025, 2008; activation factor at 5 µM; 96,000 tested, under 10 active;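 active = activation factor of at least 2 at 5 µM in the primary screen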
# Target sequence (P33261 whole entry, looked up): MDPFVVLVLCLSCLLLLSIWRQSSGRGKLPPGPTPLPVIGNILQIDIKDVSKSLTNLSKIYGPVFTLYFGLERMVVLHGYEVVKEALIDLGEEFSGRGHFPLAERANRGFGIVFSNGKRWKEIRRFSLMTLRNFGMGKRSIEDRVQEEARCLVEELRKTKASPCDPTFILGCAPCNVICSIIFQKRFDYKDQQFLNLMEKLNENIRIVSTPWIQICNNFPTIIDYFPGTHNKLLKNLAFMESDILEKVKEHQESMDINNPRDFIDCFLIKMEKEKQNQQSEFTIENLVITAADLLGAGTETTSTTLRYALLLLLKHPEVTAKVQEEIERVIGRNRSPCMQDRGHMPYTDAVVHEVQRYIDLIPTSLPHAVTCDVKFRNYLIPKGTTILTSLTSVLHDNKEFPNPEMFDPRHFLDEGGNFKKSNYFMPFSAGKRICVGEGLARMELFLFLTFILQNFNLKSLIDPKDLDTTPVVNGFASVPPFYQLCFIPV
# CYP2C19 inh = blockers of cytochrome P450 2C19 activity – biochemical, luminescence, ADME assay, primary screen. P33261. CYP2C19 Supersomes, luciferin-H EGE luminescence, 30 min. inhibition, % at 5 µM. 96,000 tested, 21% active;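 active = CYP2C19 inhibition above a set limit at 5 µM in the primary screen, cut at about 50% in these data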
# CYP2C9 act = human CYP2C9 activators, primary screen, biochemical, luminescence. Cytochrome P450 2C9 (Homo sapiens), P11712. recombinant CYP2C9, luciferin-H conversion; hits give high values; factor 1 = untreated enzyme, 0 = blocked. activation factor at 5 µM. 96,000 tested, 1.4% active. AID 1024, 2008;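 active = activation factor of 2 or more for CYP2C9 at a 5 µM dose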
# CYP2C9 inhib = blockers of cytochrome P450 2C9 activity – biochemical, luminescence, ADME assay, primary screen. inhibition, % at 5 µM. 96,000 tested, 20% active. P11712. CYP2C9 Supersomes, luciferin-H conversion;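 active = blocking of liver enzyme CYP2C9 beyond about 50% at 5 µM, limit read from the data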
# A number is an active result; . = inactive.
SMILES,CYP2C19 act,CYP2C19 inh,CYP2C9 act,CYP2C9 inhib
Cc1nc(SC2CC(=O)N(c3ccc([N+](=O)[O-])cc3)C2=O)nc2c1CCCC2 (stereo not given),.,.,.,.
Cc1ccc(S(=O)(=O)N2CCN(C(=O)CN3CCCCC3)C2)cc1,.,.,.,.
COc1ccc(-n2c(SCC(=O)Nc3ccc4c(c3)OCO4)nc3c(c2=O)SCC3)cc1,.,.,.,58.4
O=C(Cc1ccc(Cl)cc1)Nc1cccc(-c2nnc(-c3ccco3)o2)c1,.,80.4,.,77.6
COc1ccc(CC(NC(C)=O)C(=O)NC2CCN(c3nc(C)cc(C)c3C#N)CC2)c(OC)c1 (stereo not given),.,85.7,.,55.3
O=C(CSc1ncnc2nc[nH]c12)N1CCOCC1,.,.,.,.
COc1ccc(N(CC(=O)NCc2ccco2)S(=O)(=O)c2ccc(OC)c(OC)c2)cc1,.,100,.,.
O=C(CC(CC(=O)c1ccccc1)C(=O)O)c1ccccc1,.,.,.,.
O=C(NC1CCCCCCC1)c1ccco1,.,.,.,.
CC1(C)C2CCC13CS(=O)(=O)N[C@@H]3C2 (stereo not given in full),.,.,.,.
CC1(C)CC(=O)C2=C(C1)OC(N)=C(C#N)C21CCC2(CC1)OCCO2,.,.,.,.
COC(=O)C1=C(N)Oc2cc(C)n(CCCn3ccnc3)c(=O)c2C1c1ccc(Cl)cc1 (stereo not given),.,99,.,97
CC1Cc2ccccc2N1C(=O)Cn1c(=O)cc(O)c2ccccc21 (stereo not given),.,.,.,.
O=C(COc1ccc2c(c1)CCC2)N1CCc2ccccc21,.,.,.,.
COc1cc(C(=O)N2CCN(c3ccc(C)cc3C)CC2)cc(OC)c1OC,.,.,.,.
O=C(N1CCOCC1)N1CCN(S(=O)(=O)N2CCCCC2)CC1,.,.,.,.
Cc1ccc(N(CCCCN2C(=O)c3ccccc3C2=O)C(=O)c2cccs2)cc1,.,61,.,66
CNC(=O)c1ccc(N(Cc2ccccc2)S(C)(=O)=O)cc1,.,52,.,.
COC(=O)C1=C(C)NC(=O)CC1c1ccc(F)c(Br)c1 (stereo not given),.,50.9,.,.
COc1ccccc1OCC(=O)N(Cc1nc(-c2ccccc2)no1)C1CCCCC1,.,.,.,.
Cc1nn(-c2ccccc2)c2[nH]c(=O)c(CNCCN3CCOCC3)cc12,.,.,.,.
COc1cccc(Oc2cn[nH]c2-c2ccc(OC)cc2O)c1,.,99.2,.,99.8
CCN1C(=O)C(Cc2nc3ccccc3c(=O)n2C)c2ccccc21 (stereo not given),.,56.9,.,60.3
COc1ccc(S(=O)(=O)N(C)CC(=O)Nc2cccc(C(C)=O)c2)cc1,.,88,.,.
CN(C)/C=C1\C(=O)N(c2ccc([N+](=O)[O-])cc2)N=C1c1ccccc1,.,.,.,.
SMILES,CYP2C19 act,CYP2C19 inh,CYP2C9 act,CYP2C9 inhib
CC(Sc1ccc(Cl)cc1)C(=O)Nc1ccc(S(=O)(=O)N2CCOCC2)cc1 (stereo not given),.,.,.,62.1
CCOC(=O)C1CCCN(C(=O)CSc2nccn2C)C1 (stereo not given),.,55,.,.
CCCNc1nc(C)c(C(C)=O)cc1C#N,.,.,.,.
CC(=O)Nc1ccc(Sc2ncccc2C(=O)Nc2ccc(F)cc2)cn1,.,.,.,.
O=C(Nc1cc(Sc2ccccn2)cc([N+](=O)[O-])c1)c1ccc([N+](=O)[O-])cc1,.,.,.,.
O=C(Nc1ccccn1)NC(C(F)(F)F)C(F)(F)F,.,.,.,.
CCOc1ccccc1NC(=O)CSc1nnc(-c2ccccc2Cl)n1Cc1ccco1,.,70.2,.,.
O=C(O)Cn1ncc2c1-c1ccoc1CC2,.,.,.,.
O=C(Nc1ccon1)c1cc2c(s1)CCCCCC2,.,54.7,.,68.9
S=c1[nH]nc(-c2cccnc2)o1,.,.,.,.
O=C(Nc1ccc(N2CCN(C(=O)c3ccco3)CC2)cc1)c1cccc(F)c1,.,.,.,.
O=C(NCC(=O)N(Cc1ccco1)C(C(=O)NC1CCCCC1)c1cccnc1)c1ccco1 (stereo not given),.,.,.,.
Cc1cc(C(=O)N(C)Cc2ccc(Br)cc2)no1,.,92.1,.,.
COc1c(C)cc(Br)cc1C(=O)Nc1cccc(NC(=O)c2ccco2)c1,.,97,.,83
COc1ccc(-n2cnnc2SCc2csc(-c3ccccc3)n2)cc1,.,75,.,.
CC1(C)CC(=O)C2=C(C1)OC(N)=C(C#N)C21C(=O)N(Cc2ccccc2Cl)c2ccccc21 (stereo not given),.,85.9,.,93.5
O=C(O)c1cnn2c(C(F)(F)F)cc(-c3ccco3)nc12,.,.,.,.
CCOc1ccc(NCc2cc3c(C(C)(C)C)nn(-c4ccccc4)c3[nH]c2=O)cc1,.,.,.,58.7
O=C(CCCCCn1c(=O)[nH]c2ccccc2c1=O)N1CCN(Cc2ccc3c(c2)OCO3)CC1,.,64.8,.,79.6
CCOC(=O)n1c(=O)n(Cc2ccccc2)c2ccccc21,.,70.3,.,.
CCn1c2ccccc2c2cc(NC(=O)COC(=O)C3CCC(=O)N3)ccc21 (stereo not given),.,.,2.1,.
NNC(=O)c1ccc([N+](=O)[O-])c(CS(=O)(=O)c2ccc(Cl)cc2)c1,.,75,.,.
COc1ccc(OCC(=O)N2CCN(C(=O)c3ccco3)CC2)cc1,.,.,.,.
Cc1ccc(Cl)cc1N(Cc1ccc(C(=O)NCc2cccnc2)cc1)S(=O)(=O)c1ccccc1,.,.,.,58
Cc1ccc(N2CCN(S(=O)(=O)c3ccc(F)c(C)c3)CC2)c(C)c1,.,84.0,.,90.7
SMILES,CYP2C19 act,CYP2C19 inh,CYP2C9 act,CYP2C9 inhib
Cn1cnnc1SC(C(=O)Nc1cc(Cl)cc(Cl)c1)c1ccccc1 (stereo not given),.,.,.,.
O=C(c1ccc(Cl)cc1)c1cnc2ccccn12,.,.,.,.
COc1ccc(C(=O)COC(=O)CSCc2c(C)noc2C)cc1OC,.,64,.,.
COc1ccc(CNC(=O)c2cnc3n(c2=O)CCS3)cc1,.,.,.,.
COc1ccccc1N1CCN(C(=O)c2cc(C3CC3)on2)CC1,.,81.4,.,77.1
Cc1ccc(N2CCN(CC3CC=CCC3)CC2)cc1 (stereo not given),.,60.2,.,.
O=C(c1ccco1)N1CCN(c2cc(C(F)(F)F)nc3ncnn23)CC1,.,.,.,.
CCOc1ccc(-n2c(SCC(=O)Nc3ccc4c(c3)OCO4)nc3ccccc3c2=O)cc1,.,.,.,62.0
CC(C)(CO)NC(=O)CCCOc1ccc(Cl)cc1Cl,.,55,.,.
O=C(CSc1n[nH]c(-c2cccs2)n1)NCc1ccc2c(c1)OCO2,.,85,.,97
COc1ccccc1N1CCN(C2CCN(S(=O)(=O)c3ccc4ccccc4c3)CC2)CC1,.,.,.,.
CCn1c(Cc2c(C)[nH]c3ccccc23)n[nH]c1=S,.,90.8,.,.
CCn1c(-c2cc3c(C(F)(F)F)nn(C)c3s2)n[nH]c1=S,.,.,.,.
O=[N+]([O-])c1ccc(Cl)c(/C=N/NC(=S)Nc2ccccc2)c1,.,.,.,.
O=C(c1cnn2cccnc12)N1CCN(c2ccccc2)CC1,.,86.7,.,.
O=C(NCCC1=CCCCC1)C1CCN(C(=O)c2ccc(Cl)cc2)CC1,.,.,.,.
